According to PubChem BioAssay (Tox21):
Results filed as inconclusive are left out. A call without a number means that no potency is given here. Calls of active or inactive are those of the source. Calls come from the whole dose curve; as a rule, active = well fitted cell-killing curve with a large enough effect in the repeat runs; inconclusive = weak or mixed curves, or effect the other way; inactive = flat fitted curve, though single readings scatter.

Assay: qHTS assay to identify small molecule antagonists of the androgen receptor (AR) signaling pathway using the MDA cell line in the presence of 0.5 nM R1881 - cell viability counter screen (AID 1259242); note: nearly all actives have a fitted effect of over 45% in size
Conditions: MDA-kb2 viability, CellTiter-Fluor protease fluorescence, 16 h; series mostly up to 92.4 µM
Source text: U.S. Tox21 Program National Center for Advancing Translational Sciences [NCATS] NIH Chemical Genomics Center [NCGC] U.S. Environmental Protection Agency [EPA] National Institutes of Environmental Health Sciences [NIEHS] National Toxicology Program [NTP] U.S. Food and Drug Administration [FDA] Tox21 Assay Overview: Androgen receptor (AR) is an important member of the nuclear receptor family. Its signaling plays a critical role in AR-dependent prostate cancer and other androgen related diseases. Considerable attention has been given in the past decades to develop methods to study and screen for the environmental chemicals that have the potential to interfere with metabolic homeostasis, reproduction, developmental and behavioral functions. Therefore AR binding assay for screening androgen antagonists can be used to identify potential endocrine disruptors. MDA-kb2 cells (from ATCC, deposited by Wilson et al.) were used to screen for AR inhibitors against Tox21 compound libraries. These cells are human breast carcinoma cells that were stably transfected with a luciferase reporter gene under control of the MMTV promoter that contains response elements for both androgen receptor (AR) and glucocorticoid receptor (GR). The current screening for identification of AR inhibitors against Tox21 libraries used lower concentration of (0.5 nM) R1881 as a stimulator. The cytotoxicity of the Tox21 compound libraries against MDA-kb2 cell line was tested by measuring live-cell protease activity using CellTiter-Fluor assay in the same wells.
Tox21 Assay Protocol Summary: MDA-kb2 cells (cells cultured without CO2) were dispensed at 3,000 cells/well in 4 uL of culture medium into white wall/solid-bottom 1536-well plates (Corning Life Sciences, Corning, NY) using a Multidrop Combi (ThermoFisher Scientific, Waltham, MA) dispenser. After the assay plates were incubated at a 37C and 0% CO2 for 5 hr, 23 nL of compounds dissolved in DMSO, positive controls or DMSO only was transferred to the assay plate by a Pintool station (Kalypsys, San Diego, CA). The transfer of compounds was followed by the addition of 1 uL of 0.5 nM (final concentration) agonist (R1881)/culture medium using a Flying Reagent Dispenser (FRD, Aurora Discovery, San Diego, CA). The plates were incubated at 37C and 0% CO2 for 16 hr. For cytotoxicity assay, 1 uL of CellTiter-Fluor reagent (Promega Corporation, Madison, WI) was added to each well using the FRD and after 30 min incubation at 37C and 0% CO2, The fluorescence intensity was measured using ViewLux plate reader (PerkinElmer, Shelton, CT).
With `C=C1C[C@]23C[C@@]1(O)CC[C@H]2[C@@]12C=C[C@H](O)[C@@](C)(C(=O)O1)[C@H]2[C@@H]3C(=O)O` the Potency was “inactive”. For `COc1ccc(N)c(OC)c1`, the Potency was “inactive”. In the case of `Brc1ccc(Oc2ccc(Br)cc2)cc1`, the Potency is reported as “inactive”. In the case of `CC/C=C(\C(=O)N[C@@H]1C(=O)N2C(C(=O)OCOC(=O)C(C)(C)C)=C(COC(N)=O)CS[C@H]12)c1csc(N)n1`, the Potency is reported as “inactive”. In the case of `Cc1nnc(NS(=O)(=O)c2ccc(N)cc2)s1`, the Potency is reported as “inactive”. For `Cc1ccccc1C=O`, the Potency was “inactive”. In the case of `CC(C=O)Cc1ccc(C(C)(C)C)cc1` (stereo not given), the Potency is reported as “inactive”. For `O=Cc1ccc(CO)o1`, the Potency was “inactive”. In the case of `CC(=O)OC(C)(C)C1CC=C(C)CC1` (stereo not given), the Potency is reported as “inactive”. With `Nc1cccc(C(F)(F)F)c1` the Potency was “inactive”. For `COc1c(Cl)ccc(Cl)c1C(=O)O`, the Potency was “inactive”. With `NC1CCCCC1N` (stereo not given) the Potency was “inactive”. In the case of `C=CC(C)(C)C`, the Potency is reported as “inactive”. For `Cc1cc(CC(=O)O)n(C)c1C(=O)c1ccc(Cl)cc1`, the Potency was “inactive”. In the case of `CS(=O)(=O)c1ccc(Cl)cc1`, the Potency is reported as “inactive”. For `CN1CCCC1=O`, the Potency was “inactive”. With `CN=C(NC#N)NCCSCc1nc[nH]c1C` the Potency was “inactive”. In the case of `Cc1cc(C)c(O)c(C)c1`, the Potency is reported as “inactive”. In the case of `NC(N)=S`, the Potency is reported as “inactive”. In the case of `C1CCCNCC1`, the Potency is reported as “inactive”. With `CC/C(C)=N/O` the Potency was “inactive”. For `Cc1ccncc1`, the Potency was “inactive”. For `NC(=O)c1ncn([C@@H]2O[C@H](CO)[C@@H](O)[C@H]2O)n1`, the Potency was “inactive”. In the case of `C=C(C)CC(C)(C)C`, the Potency is reported as “inactive”. With `CCCCCCCCCCCCCC(=O)O` the Potency was “inactive”. With `CC(=O)OCCC(C)C` the Potency was “inactive”. With `CCc1cccc(CC)c1N` the Potency was “inactive”. In the case of `O=[N+]([O-])c1cc(C(F)(F)F)ccc1Cl`, the Potency is reported as “inactive”. In the case of `CC(=O)CC(=O)N(C)C`, the Potency is reported as “inactive”. In the case of `OB(O)O`, the Potency is reported as “inactive”. In the case of `N#CCC(=O)O`, the Potency is reported as “inactive”. In the case of `CCCOCC(C)O` (stereo not given), the Potency is reported as “inactive”. With `O=[N+]([O-])c1ccccc1C(F)(F)F` the Potency was “inactive”. In the case of `CC[N+](CC)(CC(=O)Nc1c(C)cccc1C)Cc1ccccc1`, the Potency is reported as “inactive”. For `C=C(CC(=O)O)C(=O)O`, the Potency was “inactive”. With `CO[Si](CCCNCCN)(OC)OC` the Potency was “inactive”. In the case of `Cc1ccc(C)c(S(=O)(=O)O)c1`, the Potency is reported as “inactive”. For `CCCOC(=O)NCCCN(C)C`, the Potency was “inactive”. For `COc1c2ccoc2cc2oc(=O)ccc12`, the Potency was “inactive”. In the case of `Cc1cccc(C)c1[N+](=O)[O-]`, the Potency is reported as “inactive”.
